Vaccinia Venus: qHTS for Stage-Specific Inhibitors of Vaccinia Orthopoxvirus: Venus Reporter Primary qHTS | Potency, µM (titrated, usually from 36.5 µM), inactives show top-dose activity change, negative = inhibition, actives largely listed as inhibitors | 330,000 compounds, 0.46% hits | AID 720580, 2013 | Vaccinia virus Venus reporter expression, fluorescence; calls by dose curve; tested in A549 cells; further: potency means the concentration at half of the fitted maximal effect; nearly all actives have a fitted effect of over 30% in size
Sm TGR block: qHTS Assay for the Inhibitors of Schistosoma Mansoni Peroxiredoxins. AID 485364, 2010. purified TGR, DTNB reduction, TNB absorbance 405 nm. Potency, µM (top dose mostly 114 µM), for inactives: top-dose activity change, negative = inhibition, usual class: inhibitors. Schistosoma mansoni thioredoxin glutathione reductase (TGR), Q962Y6. 360,000 compounds, 3% hits; further: potency means the concentration at half of the fitted maximal effect; nearly all actives have a fitted effect of over 60% in size
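First, TGR (20 nM dispensed) and NADPH were mixed with compound. Second, a 15 min room-temperature incubation followed. Third, further NADPH and then DTNB were added to start the reaction. Finally, TNB absorbance was monitored kinetically.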
VACV mCherry inh: qHTS for Stage-Specific Inhibitors of Vaccinia Orthopoxvirus: mCherry Reporter Primary qHTS | AID 720579, 2013 | 310,000 compounds, 0.63% hits | Vaccinia virus mCherry reporter infection, fluorescence | Potency, µM (top dose mostly 36.5 µM), for inactives: top-dose activity change, negative = inhibition, hits mostly inhibitors; calls by dose curve; tested in A549 cells; further: potency means the concentration at half of the fitted maximal effect; nearly all actives have a fitted effect of over 35% in size
HCMV antiviral: qHTS Assay for inhibitors of the human cytomegalovirus (HCMV); HFF cells, HCMV-luciferase reporter, 72 h; hits give low values; activity change, negative = inhibition, % at 57.5 µM; 410,000 compounds, 4.5% hits; AID 1259415, 2018; in the data active means activity change below about -60%; inconclusive means no clear call, values can overlap the other calls; inactive means above about -39%
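Cell-based, HFFs, 1000 cells/well, 16 h 37C; cpds in DMSO + HCMV-luc, MOI 1 PFU/cell; 72 h 37C; OneGlo luminescence after 5 min RT; norm. to buffer vs Salinomycin 10uM.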
FMDV inh: High Throughput Screening for Foot and Mouth Disease Virus Antivirals. 410,000 compounds, 1.2% hits. FMDV antiviral cell-based qHTS. AID 1159524, 2015. Potency, µM (highest dose often 57.9 µM), without a hit: top-dose activity change, negative = inhibition, actives largely listed as inhibitors; calls by dose curve; tested in HEK293T cells; further: read-out not given here; potency means the concentration at half of the fitted maximal effect; nearly all actives have a fitted effect of over 45% in size
HCV inh: qHTS Assay for Inhibitors of Hepatitis C Virus (HCV); Huh7.5.1 HCVcc-Cre infection, luciferase reporter, 44 h; Potency, µM (doses to about 41.8 µM), for the others: top-dose activity change, negative = inhibition, usual class: inhibitors; 340,000 compounds, 3.4% hits; further: potency means the concentration at half of the fitted maximal effect
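Whole-lifecycle infectious HCVcc-Cre system; cells 1,000/well, compound then virus (~0.5 moi) added 4 h after plating, 44 h culture. Luciferase read 15 sec following 15 min substrate incubation, room temp.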
Numbers without * were called inactive; i = inactive; ? = inconclusive; / = no result shown; ! = repeats disagree; [ ] = another dose, or the depositor's remark. Sampled rows, rich in hits. Any-hit rate of the full collection: about 9.3%. Unless noted, the call rests on the fitted dose curve; in most records, active means well fitted curve in the direction sought with a large enough effect; inconclusive means small, poorly fitted or top-dose-only effect, or another doubt; inactive means no such curve, though single readings can be large; an effect the other way counts as inactive or inconclusive. On the % scale 0 is the no-effect control and ±100 the full control effect.

SMILES | Vaccinia Venus | Sm TGR block | VACV mCherry inh | HCMV antiviral | FMDV inh | HCV inh
COc1ccc(OC)c(CC(=O)O)c1 | / | 0% | / | 30 | 7% | 12%
CCCC1=Nc2cc(C(=O)N3CCCC3)ccc2Sc2ccc(C)cc21 | ? | -2% | ? | -6 | -7% | -22%
CC(=O)c1ccc(N2CCN(c3ncnc4c3nc3n4CCCC3)CC2)cc1 | ? | 3% | -27% | -86* | 18µM* | /
CCCC1=Nc2cc(C(=O)N3CCC(C)CC3)ccc2Sc2ccc(C)cc21 | -19% | -1% | -8% | -3 | 8% | /
CC(C)NS(=O)(=O)c1ccc(CCC(=O)NCc2ccccn2)cc1 | / | 100µM* | / | -19 | -12% | 15%
O=C(C1=C[C@H](c2ccc3c(c2)OCO3)C[C@H](OCc2ccc(CO)cc2)O1)N1CCN(Cc2ccc3c(c2)OCO3)CC1 | ? | -5% | ? | 0 | ? | 35µM*
Cc1cc(-c2nnnn2-c2ccc(C(F)(F)F)cc2)no1 | -3% | -14% | -11% | 32 | -6% | 1%
C=C(C)c1cccc(C(C)(C)NC(=O)N2CCN(CC)CC2)c1 | / | 1% | / | 36 | -6% | 3%
C/C(=N\NC(=O)c1cc(O)ccc1O)c1cccc(NC(=O)c2ccc(Cl)cc2)c1 | -13% | 40µM* | 0% | 19 | -28% | ?
O=C(NCc1ccccc1)c1c[nH]c2ccc(F)cc2c1=O | / | 0% | / | ? | 49% | -25%
COc1cc(SC)ccc1C(=O)NC(C)C | -7% | 27% | i | -12 | 1% | -14%
CCOCCCNC(=O)c1cc2c(=O)n(C)c3ccccc3c2n1C | 6% | -2% | 10% | 0 | -10% | /
Cc1sc2ncnc(NCC(c3ccco3)N(C)C)c2c1C (stereo not given) | / | 6% | / | -4 | -24% | ?
CC(C)CNS(=O)(=O)c1ccc(CCC(=O)NCc2ccco2)cc1 | -2% | 45µM* | -17% | -9 | 29% | 8%
Cc1coc2c1C(=O)C(=O)c1c-2ccc2c(C)cccc12 | 7.1µM* | 8.9µM* | ? | / | ? | 3%
O=C(c1ccc(Br)cc1)C1CCc2occc2C1=O (stereo not given) | / | 56µM* | / | -12 | 4% | ?
COCCn1c(SCC(=O)Nc2ccc(F)c(Cl)c2)nc2c(oc3ccccc32)c1=O | -22% | 1% | ? | -80* | -2% | /
CCOC(=O)c1ccc(NC(=O)c2c(C)oc3nc(C)nc(N4CCCC4)c23)cc1 | -18% | 2% | -4% | 77 | -8% | /
CCCSc1nc(N2CCOCC2)c2c(c1C#N)CCCC2 | -16% | ? | -18% | -31 | ? | 11µM*
Cc1coc2cc3oc(=O)c4c(c3cc12)CCC4 | / | -13% | / | / | / | 20%
CNc1ccc(Br)cc(C(=O)/C=C/c2cccc(Cl)c2Cl)c1=O | / | 2.5µM* | / | 51 | 20µM* | ?
O=C(Nc1ccc(N2CCOCC2)cc1)c1ccc2nc(-c3ccco3)c(-c3ccco3)nc2c1 | / | ? | / | 8 | -22% | 6%
Cc1sc2ncnc(NCC3COc4ccccc4O3)c2c1C (stereo not given) | -23% | 1% | -9% | -79* | ? | ?
COc1ccc2nc(N=Nc3ccc(N(C)C)cc3)sc2c1 | -14% | -1% | -13% | 25 | 13µM* | 4%
COc1cc(N2CCCC2)c(OC)cc1C=O | / | -15% | / | ? | -23% | 11µM*
SMILES | Vaccinia Venus | Sm TGR block | VACV mCherry inh | HCMV antiviral | FMDV inh | HCV inh
COc1ccccc1Oc1ccc(NC(=O)c2ccccc2C)cc1 | ? | 0% | ? | -5 | 36% | ?
Cc1cc(C)c(NC(=O)Cn2nnc3sc4c(c3c2=O)CCC(C(C)(C)C)C4)c(C)c1 (stereo not given) | ? | -3% | ? | -7 | -14% | /
CN(C)c1ccc(/C=C(\Cl)c2nc3ccccc3s2)cc1 | -14% | 3% | i | / | 10µM* | ?
COc1ccccc1NC(=O)CSc1nc2sc(C)c(C)c2c(=O)n1C | 10% | -2% | -1% | 10 | -22% | 10µM*
COc1ccc(S(=O)(=O)N2CCN(CCCOc3ccc(F)cc3)CC2)cc1OC | -23% | 3% | -9% | ? | ? | 11µM*
O=c1nc(/C=C/c2cc([N+](=O)[O-])ccc2Cl)cc(C(F)(F)F)[nH]1 | / | ? | / | -68* | 0% | -4%
O=C1C2C3C=CC(CC3)C2C(=O)N1c1ccc(Br)cc1[N+](=O)[O-] (stereo not given) | -10% | -11% | ? | -17 | 1% | 7%
Cc1sc2ncnc(NCC3(N4CCOCC4)CCCCC3)c2c1C | -3% | 0% | / | -15 | 0% | 9%
COC(=O)C1=C(c2cccc(OC)c2OC)C[C@@H]2CC[C@H]1N2C(=O)NCCNC(C)=O | -8% | / | i | -12 | -14% | 14%
OC1(c2ccc(Cl)cc2)CCN(Cc2cn[nH]c2-c2ccc(F)cc2)CC1 | -3% | 0% | -11% | -78* | -18% | 8.9µM*
CC1CCC(NC(=O)c2ccc(CSc3nc4ccncc4n3Cc3ccc(F)cc3)cc2)CC1 (stereo not given) | ? | 3% | ? | -93* | ? | /
COc1ccccc1N1CCN(C(=O)c2c(-c3ccccc3Cl)noc2C)CC1 | ? | 1% | / | 5 | ? | 11µM*
CC1(C)ON=C(c2ccc(C(F)(F)F)cc2)NC1=O | 9% | / | 8% | -24 | -7% | /
N#Cc1c(-c2ccco2)cc(-c2cccnc2)nc1N | / | 11µM* | / | 62 | -20% | 11µM*
c1ccc(N2CCN(Cc3nnc(-c4ccc5c(c4)OCO5)o3)CC2)cc1 | -9% | 8% | -13% | 10 | 19% | /
COc1cc(/C=N/Nc2nc3ccccc3s2)cc([N+](=O)[O-])c1O | / | -4% | / | 7 | 34% | -1%
O=C(Cn1ncc(Cl)c(Cl)c1=O)NC(=O)NC1CCCCC1 | ? | / | -35% | -94* | 35µM* | 0.63µM*
COc1cccc(CNC(=O)[C@@H]2CCCN2C(=O)OC(C)(C)C)c1 | -3% | / | -13% | 3 | -14% | /
COC(=O)CCC(=O)NN1C(=O)c2ccccc2C1=O | / | 34% | / | -68* | -24% | -2%
Cc1cc(C2=NNC(=NCCc3ccccc3)SC2)c(C)n1CC1CCCO1 (stereo not given) | -7% | -31% | 5% | -6 | -23% | 11µM*
CN(Cc1ccccc1)CC(O)COc1ccc(CNCCc2ccncc2)cc1 (stereo not given) | -18% | -4% | ? | -21 | -5% | 13µM*
N#CC1=C(N)Oc2cc(N)ccc2C1c1ccc(F)cc1F (stereo not given) | -22% | 0% | -18% | 38 | -11% | ?
